Source: the supplement of paper PMC10849652
About 7,900 targets were measured; listed, in parts, are those with a hit and a random draw of the rest. About 0.6% of all pairs of compound and target were hits. A number with no mark means an inactive call.

What was measured:
Assay in all cases: log2 fold change, soluble protein after heating vs DMSO (PISA); higher = thermal stabilisation; K562 cells, 10 uM, 30 min; active = over 0.2 and 3.5 SD of the protein, either way, in both replicates (recomputed)
saracatinib = compound: CN1CCN(CCOc2cc(OC3CCOCC3)c3c(Nc4c(Cl)ccc5c4OCO5)ncnc3c2)CC1 [saracatinib]
In short: (§1)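 Soluble protein was quantified by TMTpro 16plex LC-MS/MS after channel sums were equalised. It was obtained as the supernatant after 21,000xg for 90 min from pooled aliquots of K562 cells (2×10^6 cells/mL, 10 μM compound, 30 min) heated for 3 min across 48°C-58°C and extracted in PBS with 0.5% NP-40 at 4°C. Thermal stability values are relative to control samples and come from duplicates. They are given as log2 fold changes.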

sotrastaurin = compound: CN1CCN(c2nc(C3=C(c4c[nH]c5ccccc45)C(=O)NC3=O)c3ccccc3n2)CC1 [sotrastaurin]
In short: as §1

alvocidib = compound: CN1CC[C@H](c2c(O)cc(O)c3c(=O)cc(-c4ccccc4Cl)oc23)[C@H](O)C1 [alvocidib]
In short: as §1

Tubastatin A = compound: CN1CCc2c(c3ccccc3n2Cc2ccc(C(=O)NO)cc2)C1 [Tubastatin A]
In short: as §1

[1] = compound: CNC(=O)C1=CC=CC=C1NC2=NC(=NC=C2Cl)NC3=C(C=C(C=C3)N4CCOCC4)OC
In short: as §1

defactinib = compound: CNC(=O)c1ccc(Nc2ncc(C(F)(F)F)c(NCc3nccnc3N(C)S(C)(=O)=O)n2)cc1 [defactinib]
In short: as §1

rucaparib = compound: CNCc1ccc(-c2[nH]c3cc(F)cc4c3c2CCNC4=O)cc1 [rucaparib]
In short: as §1

[2] = compound: CNc1nc(-c2ccc3c(N)n[nH]c3c2)cc(N2C[C@@H](C(=O)NC3CCCCC3)CC[C@H]2C)n1
In short: as §1

encorafenib = compound: COC(=O)N[C@@H](C)CNc1nccc(-c2cn(C(C)C)nc2-c2cc(Cl)cc(NS(C)(=O)=O)c2F)n1 [encorafenib]
In short: as §1

[3] = compound: COC(=O)[C@H](CCSC)NC(=O)C1=C(C=C(C=C1)NC[C@H](CS)N)C2=CC=CC=C2
In short: as §1

[4] = compound: COC1=CC=C(C=C1)CN2C=CC3=C2C=C(C=C3)C(=O)NO
In short: as §1

filanesib = compound: CON(C)C(=O)N1N=C(c2cc(F)ccc2F)S[C@@]1(CCCN)c1ccccc1 [filanesib]
In short: as §1

zotarolimus = compound: CO[C@H]1C[C@@H]2CC[C@@H](C)[C@@](O)(O2)C(=O)C(=O)N2CCCC[C@H]2C(=O)O[C@H]([C@H](C)C[C@@H]2CC[C@H](n3cnnn3)[C@H](OC)C2)CC(=O)[C@H](C)/C=C(\C)[C@@H](O)[C@@H](OC)C(=O)[C@H](C)C[C@H](C)/C=C/C=C/C=C/1C [zotarolimus]
In short: as §1

idasanutlin = compound: COc1cc(C(=O)O)ccc1NC(=O)[C@@H]1N[C@@H](CC(C)(C)C)[C@](C#N)(c2ccc(Cl)cc2F)[C@H]1c1cccc(Cl)c1F [idasanutlin]
In short: as §1

alisertib = compound: COc1cc(Nc2ncc3c(n2)-c2ccc(Cl)cc2C(c2c(F)cccc2OC)=NC3)ccc1C(=O)O [alisertib]
In short: as §1

[5] = compound: COc1cc2nc(-c3cc(F)ccc3O)nc(N[C@@H]3CNC[C@H]3C(C)(C)O)c2cc1OC
In short: as §1

gefitinib = compound: COc1cc2ncnc(Nc3ccc(F)c(Cl)c3)c2cc1OCCCN1CCOCC1 [gefitinib]
In short: as §1

[6] = compound: COc1cccc2cc(-c3nc([C@H]4CC[C@H](C(=O)O)CC4)n4ncnc(N)c34)[nH]c12
In short: as §1

lapatinib = compound: CS(=O)(=O)CCNCc1ccc(-c2ccc3ncnc(Nc4ccc(OCc5cccc(F)c5)c(Cl)c4)c3c2)o1 [lapatinib]
In short: as §1

pictilisib = compound: CS(=O)(=O)N1CCN(Cc2cc3nc(-c4cccc5[nH]ncc45)nc(N4CCOCC4)c3s2)CC1 [pictilisib]
In short: as §1

UniProt Q969V5, sequence (Q969V5 whole entry, looked up): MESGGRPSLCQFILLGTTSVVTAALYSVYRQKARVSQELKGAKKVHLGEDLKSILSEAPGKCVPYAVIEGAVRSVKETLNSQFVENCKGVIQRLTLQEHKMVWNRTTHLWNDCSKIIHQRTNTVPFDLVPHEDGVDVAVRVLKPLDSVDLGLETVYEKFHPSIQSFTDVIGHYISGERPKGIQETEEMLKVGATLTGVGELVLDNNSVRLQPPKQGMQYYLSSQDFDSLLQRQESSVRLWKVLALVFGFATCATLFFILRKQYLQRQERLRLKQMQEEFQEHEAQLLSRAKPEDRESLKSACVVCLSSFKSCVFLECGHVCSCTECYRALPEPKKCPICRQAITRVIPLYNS
UniProt O00566, sequence (O00566 whole entry, looked up): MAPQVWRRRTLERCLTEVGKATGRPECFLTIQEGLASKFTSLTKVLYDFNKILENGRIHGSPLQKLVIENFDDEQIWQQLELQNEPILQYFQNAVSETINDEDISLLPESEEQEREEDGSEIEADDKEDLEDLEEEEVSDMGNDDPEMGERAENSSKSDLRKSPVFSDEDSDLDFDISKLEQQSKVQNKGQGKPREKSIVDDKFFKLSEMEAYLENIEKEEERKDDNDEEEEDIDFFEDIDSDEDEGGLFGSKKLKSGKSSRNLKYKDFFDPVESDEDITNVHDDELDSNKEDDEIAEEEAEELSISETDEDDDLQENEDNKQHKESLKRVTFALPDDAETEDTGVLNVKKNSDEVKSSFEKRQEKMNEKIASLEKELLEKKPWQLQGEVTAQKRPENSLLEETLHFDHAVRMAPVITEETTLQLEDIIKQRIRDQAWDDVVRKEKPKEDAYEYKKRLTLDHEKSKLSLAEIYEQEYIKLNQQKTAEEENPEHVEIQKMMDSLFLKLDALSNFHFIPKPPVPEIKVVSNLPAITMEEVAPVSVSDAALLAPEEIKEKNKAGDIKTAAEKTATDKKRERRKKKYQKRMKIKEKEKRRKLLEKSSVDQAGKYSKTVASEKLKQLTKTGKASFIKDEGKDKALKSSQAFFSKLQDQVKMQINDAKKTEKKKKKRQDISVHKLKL
UniProt O60551, sequence (O60551 whole entry, looked up): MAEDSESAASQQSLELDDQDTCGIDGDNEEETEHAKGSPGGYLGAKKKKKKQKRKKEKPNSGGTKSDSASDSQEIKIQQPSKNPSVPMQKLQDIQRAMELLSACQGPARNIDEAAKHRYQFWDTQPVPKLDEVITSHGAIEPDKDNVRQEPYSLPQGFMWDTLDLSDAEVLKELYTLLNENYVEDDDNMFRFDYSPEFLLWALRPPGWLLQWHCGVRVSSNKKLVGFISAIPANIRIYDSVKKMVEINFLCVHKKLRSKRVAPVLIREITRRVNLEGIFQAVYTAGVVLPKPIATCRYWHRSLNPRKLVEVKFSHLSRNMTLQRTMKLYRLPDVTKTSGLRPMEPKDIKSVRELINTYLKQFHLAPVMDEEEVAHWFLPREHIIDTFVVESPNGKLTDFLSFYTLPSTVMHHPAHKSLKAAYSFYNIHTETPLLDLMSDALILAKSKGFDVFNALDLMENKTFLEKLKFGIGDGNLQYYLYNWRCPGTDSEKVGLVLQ
UniProt Q12769, sequence (Q12769 whole entry, looked up): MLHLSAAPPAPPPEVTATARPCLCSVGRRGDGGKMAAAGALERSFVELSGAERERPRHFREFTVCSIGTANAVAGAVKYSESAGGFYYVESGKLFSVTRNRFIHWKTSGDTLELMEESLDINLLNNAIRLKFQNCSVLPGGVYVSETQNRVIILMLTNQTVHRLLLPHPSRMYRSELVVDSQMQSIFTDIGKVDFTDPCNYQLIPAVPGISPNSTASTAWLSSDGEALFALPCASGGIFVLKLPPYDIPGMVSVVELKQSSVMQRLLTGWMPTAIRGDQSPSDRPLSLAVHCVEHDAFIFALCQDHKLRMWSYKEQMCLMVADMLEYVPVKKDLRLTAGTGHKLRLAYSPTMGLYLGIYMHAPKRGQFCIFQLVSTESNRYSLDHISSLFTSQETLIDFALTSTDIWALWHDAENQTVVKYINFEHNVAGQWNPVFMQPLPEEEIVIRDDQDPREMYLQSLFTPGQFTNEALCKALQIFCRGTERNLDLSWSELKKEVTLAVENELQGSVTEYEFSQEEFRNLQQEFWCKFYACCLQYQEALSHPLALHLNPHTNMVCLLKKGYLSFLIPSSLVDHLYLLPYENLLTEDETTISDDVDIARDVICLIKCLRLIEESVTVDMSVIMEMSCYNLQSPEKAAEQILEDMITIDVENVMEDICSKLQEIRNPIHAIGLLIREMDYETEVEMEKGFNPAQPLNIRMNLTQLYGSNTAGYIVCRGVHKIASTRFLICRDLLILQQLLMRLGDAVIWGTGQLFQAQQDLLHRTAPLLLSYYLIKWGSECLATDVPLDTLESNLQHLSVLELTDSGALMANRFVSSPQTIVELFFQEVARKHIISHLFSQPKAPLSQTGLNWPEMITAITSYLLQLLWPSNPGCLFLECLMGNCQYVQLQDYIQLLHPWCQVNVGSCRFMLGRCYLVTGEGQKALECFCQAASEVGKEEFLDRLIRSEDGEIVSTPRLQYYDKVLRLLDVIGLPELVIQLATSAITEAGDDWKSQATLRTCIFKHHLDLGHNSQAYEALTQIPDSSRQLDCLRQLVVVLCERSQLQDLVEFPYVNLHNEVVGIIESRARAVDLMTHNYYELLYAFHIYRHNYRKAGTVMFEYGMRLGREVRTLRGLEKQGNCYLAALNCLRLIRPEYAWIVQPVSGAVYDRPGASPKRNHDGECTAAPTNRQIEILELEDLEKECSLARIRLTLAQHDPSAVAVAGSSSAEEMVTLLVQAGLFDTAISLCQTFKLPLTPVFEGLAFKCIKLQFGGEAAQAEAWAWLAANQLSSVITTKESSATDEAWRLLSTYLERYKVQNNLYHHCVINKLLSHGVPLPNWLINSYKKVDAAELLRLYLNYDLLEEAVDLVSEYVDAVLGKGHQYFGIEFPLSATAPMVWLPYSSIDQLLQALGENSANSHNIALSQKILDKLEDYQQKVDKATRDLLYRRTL
UniProt Q9BV86, sequence (Q9BV86 whole entry, looked up): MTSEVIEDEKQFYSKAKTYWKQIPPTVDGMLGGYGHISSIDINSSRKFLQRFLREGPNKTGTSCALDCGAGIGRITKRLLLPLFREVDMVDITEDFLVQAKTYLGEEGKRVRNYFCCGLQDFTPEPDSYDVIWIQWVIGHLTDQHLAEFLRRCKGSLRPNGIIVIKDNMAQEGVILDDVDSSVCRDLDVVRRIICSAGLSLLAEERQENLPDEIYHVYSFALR
UniProt O00567, sequence (O00567 whole entry, looked up): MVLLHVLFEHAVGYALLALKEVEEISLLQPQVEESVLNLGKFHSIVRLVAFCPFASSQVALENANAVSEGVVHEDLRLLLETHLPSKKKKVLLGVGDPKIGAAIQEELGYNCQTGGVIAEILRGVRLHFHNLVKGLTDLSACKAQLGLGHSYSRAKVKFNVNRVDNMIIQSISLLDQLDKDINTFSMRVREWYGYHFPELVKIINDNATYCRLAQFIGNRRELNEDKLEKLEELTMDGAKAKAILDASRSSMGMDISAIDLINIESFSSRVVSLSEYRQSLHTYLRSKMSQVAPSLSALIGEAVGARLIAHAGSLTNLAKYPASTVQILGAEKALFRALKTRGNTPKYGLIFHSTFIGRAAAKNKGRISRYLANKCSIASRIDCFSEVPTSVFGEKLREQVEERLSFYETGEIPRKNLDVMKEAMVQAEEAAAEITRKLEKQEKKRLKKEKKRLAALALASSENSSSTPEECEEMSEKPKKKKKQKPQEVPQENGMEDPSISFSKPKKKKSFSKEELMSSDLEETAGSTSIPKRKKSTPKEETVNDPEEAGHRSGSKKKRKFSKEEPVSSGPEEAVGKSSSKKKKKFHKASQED
UniProt Q12986, sequence (Q12986 whole entry, looked up): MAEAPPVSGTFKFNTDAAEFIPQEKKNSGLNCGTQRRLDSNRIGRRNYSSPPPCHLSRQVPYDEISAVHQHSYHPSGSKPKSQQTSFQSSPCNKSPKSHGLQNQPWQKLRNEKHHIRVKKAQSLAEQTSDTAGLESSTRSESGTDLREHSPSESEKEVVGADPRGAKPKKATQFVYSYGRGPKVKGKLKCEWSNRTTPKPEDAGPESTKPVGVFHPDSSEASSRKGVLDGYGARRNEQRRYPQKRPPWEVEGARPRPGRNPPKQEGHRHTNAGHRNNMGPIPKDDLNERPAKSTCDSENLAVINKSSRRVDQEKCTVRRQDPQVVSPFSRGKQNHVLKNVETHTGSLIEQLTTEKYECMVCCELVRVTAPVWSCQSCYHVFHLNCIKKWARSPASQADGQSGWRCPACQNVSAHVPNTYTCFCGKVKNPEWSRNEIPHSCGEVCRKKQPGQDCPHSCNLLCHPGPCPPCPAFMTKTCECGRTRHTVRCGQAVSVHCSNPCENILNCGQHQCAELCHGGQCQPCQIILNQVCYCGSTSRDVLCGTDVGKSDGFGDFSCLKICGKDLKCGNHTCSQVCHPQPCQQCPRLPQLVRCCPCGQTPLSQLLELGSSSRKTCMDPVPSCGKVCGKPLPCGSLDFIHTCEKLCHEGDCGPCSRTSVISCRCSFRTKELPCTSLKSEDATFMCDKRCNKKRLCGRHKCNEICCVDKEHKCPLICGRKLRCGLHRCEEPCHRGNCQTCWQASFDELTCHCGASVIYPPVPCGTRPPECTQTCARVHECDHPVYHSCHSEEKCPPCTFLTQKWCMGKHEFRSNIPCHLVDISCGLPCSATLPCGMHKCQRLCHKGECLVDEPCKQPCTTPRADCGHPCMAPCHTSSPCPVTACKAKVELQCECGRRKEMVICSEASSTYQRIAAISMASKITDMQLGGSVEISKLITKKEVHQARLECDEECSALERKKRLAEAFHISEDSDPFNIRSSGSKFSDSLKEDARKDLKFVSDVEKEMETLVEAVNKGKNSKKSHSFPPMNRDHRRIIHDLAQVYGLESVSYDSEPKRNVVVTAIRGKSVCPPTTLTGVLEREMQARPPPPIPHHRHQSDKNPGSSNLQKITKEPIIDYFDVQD
UniProt Q9BRA0, sequence (Q9BRA0 whole entry, looked up): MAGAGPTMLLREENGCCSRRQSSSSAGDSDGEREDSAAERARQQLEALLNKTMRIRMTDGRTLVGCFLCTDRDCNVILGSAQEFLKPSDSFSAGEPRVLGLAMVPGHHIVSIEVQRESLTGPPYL

Target	log2 fold change (saracatinib)	log2 fold change (sotrastaurin)	log2 fold change (alvocidib)	log2 fold change (Tubastatin A)	log2 fold change [1]	log2 fold change (defactinib)	log2 fold change (rucaparib)	log2 fold change [2]	log2 fold change (encorafenib)	log2 fold change [3]	log2 fold change [4]	log2 fold change (filanesib)	log2 fold change (zotarolimus)	log2 fold change (idasanutlin)	log2 fold change (alisertib)	log2 fold change [5]	log2 fold change (gefitinib)	log2 fold change [6]	log2 fold change (lapatinib)	log2 fold change (pictilisib)
NOP56 (UniProt O00567)	-0.034	0.018	0.104	-0.01	-0.067	0.375	0.233	-0.028	0.057	0.007	-0.083	0.605 (active)	0.136	0.345	0.007	0.045	-0.046	-0.078	0.098	0.013
NAA38 isoform 2 (UniProt Q9BRA0)	-0.02	0.009	-0.108	0.081	-0.044	-0.101	0.023	0.044	0.022	-0.058	0.033	-0.014	0.001	-0.045	0.044	-0.005	0.02	0.052	0.062	0.023
NMT2 (UniProt O60551)	-0.031	0.007	-0.021	0.008	0.146	-0.016	-0.04	-0.027	0.02	0.023	-0.064	-0.018	0.019	-0.062	-0.096	0.082	-0.069	-0.046	-0.047	0.087
NUCKS1 (UniProt Q9H1E3)	0.006	0.075	0.115	-0.006	-0.167	0.048	0.027	-0.071	-0.068	-0.006	-0.035	0.051	-0.031	-0.011	-0.071	0.182	-0.001	0.02	-0.064	-0.011
NUP210 (UniProt Q8TEM1)	0.017	-0.019	-0.04	-0.003	-0.147	-0.021	-0.039	-0.07	0.027	-0.035	-0.099	-0.08	0.002	0.019	-0.045	-0.319 (active)	-0.053	0.045	-0.089	-0.114
MRPS10 (UniProt P82664)	-0.029	-0.076	-0.007	0.035	-0.034	-0.071	0.006	0.097	0.014	-0.055	-0.041	0.045	0.08	-0.088	-0.014	-0.017	-0.042	0.012	0.069	-0.112
MUL1 (UniProt Q969V5)	0.054	0.079	-0.013	0.047	0.056	0.059	0.072	-0.018	-0.074	0.079	-0.044	0.042	-0.064	-0.052	0.069	-0.05	0.017	-0.08	0.006	0.006
MPHOSPH10 (UniProt O00566)	-0.123	-0.061	0.086	0.098	-0.023	0.11	0.229	-0.081	0.214	0.045	-0.139	0.561 (active)	0.053	0.271	-0.061	-0.166	0.026	-0.031	0.174	-0.105
NTMT1 (UniProt Q9BV86)	-0.048	0.055	-0.104	-0.071	-0.032	-0.081	0.169	0.184	0.06	-0.157	-0.455 (active)	-0.055	0.091	-0.121	-0.043	0.085	0.062	-0.027	-0.001	0.092
NRF1 isoform 4 (UniProt Q16656)	0.102	-0.045	-0.159	0.015	-0.016	-0.34 (active)	-0.11	-0.061	0.036	0.015	0.048	-0.054	0.098	0.03	-0.077	-0.135	0.03	0.019	-0.078	0.167
PAK1 isoform 2 (UniProt Q13153)	0.074	-0.015	-0.026	-0.098	0.009	0.039	-0.082	-0.009	0.033	0.048	0.178	0.04	0.003	-0.155	0.086	-0.007	-0.025	-0.098	-0.015	0.183
MSTO1 (UniProt Q9BUK6)	0.047	0.025	-0.001	0.023	-0.031	-0.045	-0.029	0.235 (active)	0.04	0.034	-0.022	-0.078	-0.045	-0.08	0.007	0.024	-0.018	0.025	-0.009	0.021
NOP58 (UniProt Q9Y2X3)	-0.044	-0.008	0.075	0.014	-0.058	-0.004	0.304	-0.01	0.106	-0.076	-0.124	0.528 (active)	0.044	0.229	-0.035	-0.096	0.039	-0.028	0.054	0.049
NFX1 (UniProt Q12986)	-0.246	-0.09	0.08	-0.001	0.014	0.009	0.269	-0.237	-0.01	0	-0.152	0.133	-0.141	0.102	0.203	0.079	0.037	-0.012	0.112	0.004
NUP160 (UniProt Q12769)	0.155	-0.141	-0.078	0	0.004	-0.11	0.019	-0.018	0.038	0.003	-0.043	-0.003	0.017	0.004	-0.076	-0.068	0.033	0.037	0.057	-0.021
NOL11 (UniProt Q9H8H0)	0.093	0.022	0.089	-0.08	0.007	0.186	0.071	0.002	-0.012	-0.009	-0.029	0	0.005	-0.046	-0.017	0.067	-0.008	0.056	0.005	0.025
